High-throughput results as filed in PubChem BioAssay.
A selection: hits, their analogues and other compounds. The true share with any hit is near 0.44%.
RmlCD inh mix = RmlC and RmlD coupled enzyme inhibitors, primary screen, biochemical, 384-well, compound mixtures, retest; RmlC/RmlD coupled enzyme inhibition, 384-well mixture HTS; inhibition, % at 5.5 µM; 0.39% of 110,000 active; in the data active = inhibition above about 30%, passing the limit was not always enough; inconclusive = no clear call, values can overlap the other calls
YopH inh = YopH tyrosine phosphatase inhibitors, primary screen, biochemical, fluorescence Ex485/Em525; 0.16% of 140,000 active; YopH tyrosine phosphatase [Yersinia enterocolitica]; inhibition, % (concentration not given with the values); in the data active = inhibition above about 50%
RmlCD fluor art = counter-screen for RmlC/RmlD inhibitors: fluorescence artifact, dose response, artefact control, biochemical; RmlC/RmlD assay fluorescence artifact counter-screen; shares compounds with RmlCD inh mix; 96% of 360 active; calls only; AID 1696, 2009; call rule not given here;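 also: compound alone with no enzyme and no substrates present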
The depositor's hits bear a star; ? = inconclusive; . = no result given; + = active, no number.

SMILES | RmlCD inh mix | YopH inh | RmlCD fluor art
COc1ccccc1N=c1oc2cc(O)ccc2cc1C(N)=O | 40* | -47 | +
COc1ccc(-c2cc(C(F)(F)F)n3nc(C(=O)N(C)Cc4ccccc4)cc3n2)cc1OC | . | . | +
Nc1nc(SCc2ccc(Cl)cc2Cl)nc2nc3c(cc12)CCCC3 | . | -15 | .
Cc1ccc(C2CC(=O)Oc3cc(O)ccc32)cc1 (centres undefined) | -45 | -14 | .
O=C(COC(=O)C12CC3CC(CC(C3)C1)C2)NCCc1ccccc1 | -1 | -14 | .
Cc1oc2ccccc2c1-c1cn2c(n1)SCC2 | 52* | 55* | +
CC(=O)Nc1c(NC(C)C)c2ccccc2oc1=O | 8 | -22 | .
Cc1cc(/C=C(\C#N)C(=O)NCc2ccco2)c(C)n1C1CCCC1 | -6 | 1 | .
Fc1ccc(Cn2ccc(-c3cnc(-c4ccccc4)s3)n2)cc1 | -9 | -19 | .
CN(C)C(=O)COc1ccc2cc(-c3ccccc3)c(=O)oc2c1 | 55* | 17 | +
Cc1cc(OCC(=O)N(C)C)c2c(-c3ccccc3)cc(=O)oc2c1 | -8 | -37 | .
COc1ccc(-c2cc(O)cc(O)c2)cc1 | -7 | -23 | .
COCCn1c(N)c(C#N)c2nc3ccccc3nc21 | 55* | 14 | +
Cc1ccc(C(=O)CCC(=O)Nc2cccc(C(F)(F)F)c2)cc1 | -5 | -38 | .
CC(=O)NO | 11 | . | .
CCOC(=S)SCC(=O)N1CCc2cc(OC)ccc2C1C1C(=O)CCCC1=O (centres undefined) | . | -12 | .
Cc1ccc(S(=O)(=O)Cc2cccc(C(=O)N3CCOCC3)c2)cc1 | 8 | -5 | .
C=CCOC(=O)C1=C[C@H](c2ccc3c(c2)OCO3)C[C@H](OCCCCO)O1 | 14 | . | .
O=C(Oc1ccccc1C(=O)Nc1ccccc1)c1ccccc1Br | . | -19 | .
CCOC(=O)Cn1nc(-c2ccccc2)nc1-c1ccccc1 | 10 | -9 | .
O=C(O)c1cc(-c2ccco2)nc2ccccc12 | 54* | -22 | +
CCOC(=O)c1cc(C(=O)OCC)c2ccccn2c1=O | 71* | 1 | +
CCOc1ccccc1C(=O)Nc1ccc(-c2nnc(-c3ccc(C)cc3)o2)cc1 | . | -11 | .
COc1ccc(Cn2c(N)c(C#N)c3nc4ccccc4nc32)cc1 | . | -6 | .
COc1ccc(S(=O)(=O)Nc2cccc(N(C)S(C)(=O)=O)c2)cc1Br | . | -31 | .
SMILES | RmlCD inh mix | YopH inh | RmlCD fluor art
N#Cc1c(C(F)(F)F)cc(-c2ccccc2)nc1SCC(=O)Nc1sc2c(c1C#N)CCC2 | -7 | -29 | .
COC(=O)CC(=O)CSc1nc2c(cc1C#N)CCCCC2 | 138* | -16 | +
COc1ccc(-c2ccnc3c(C#N)cnn23)cc1 | . | . | +
O=C(O)c1cc2c(ccc3ccccc32)oc1=O | 82* | -12 | +
CCN(CC)C(=O)c1ccc(CS(=O)(=O)c2ccc(OC)cc2)o1 | -12 | -5 | .
COc1cc(-c2nc3ccccn3c2/N=C/c2cc(OC)c(OC)c(OC)c2)ccc1O | 44* | -31 | +
Cc1cccn2c(=O)c3cc(C(=O)NCCc4ccccc4)c(=N)n(CCCn4ccnc4)c3nc12 | 38* | -16 | +
CCCCOCCCn1c(-c2ccco2)nc2nc3ccccc3nc21 | 41* | -40 | +
O=C(NC(=S)N1CCN(C(c2ccccc2)c2ccccc2)CC1)c1ccc(S(=O)(=O)N2CCOCC2)cc1 | . | -21 | .
O=C(OCC(=O)N1CCN(C(=O)c2ccco2)CC1)c1cc(-c2ccc(Cl)c(Cl)c2Cl)nc2ccccc12 | -33 | -12 | .
CC1CCN(CCCNC(=O)c2coc3nc4ccccc4nc23)CC1 | 19 | -23 | .
N#Cc1cnn2c(-c3ccccc3)ccnc12 | 17 | 0 | .
CCCC(=O)OCCNc1cc(SCc2ccco2)c2nonc2c1[N+](=O)[O-] | . | 37 | .
O=C(O)c1cc2c(s1)-c1ccccc1OC2 | ? | -35 | .
O=C(CCN1C(=O)c2ccccc2C1=O)Nc1sc2c(c1C(=O)NCC1CCCO1)CCC2 (centres undefined) | . | -14 | .
Cc1ccc(CNC(=O)N[C@@H](Cc2ccccc2)C(=O)O)cc1 | . | -36 | .
COC(=O)c1c(N)n(-c2ccc(NC(C)=O)cc2)c2nc3ccccc3nc12 | 64* | 44 | +
C=CCOc1ccc(C2OC34CCCCC3C(C#N)(C#N)C2(C#N)C(=N)O4)cc1 (centres undefined) | 60* | -19 | +
CCCS(=O)(=O)N1CCN(C(=O)c2cccc(OC)c2)CC1 | -11 | -44 | .
Cc1ccc(NC(=O)CN(C)C(=O)/C=C/c2cccs2)cc1 | . | -22 | .
Cc1ccc(N(C(=O)Cn2nnc(-c3ccc(F)cc3)n2)C(CC(C)C)C(=O)NCC2CCCO2)cc1 (centres undefined) | -10 | -11 | .
CCN(CC)S(=O)(=O)c1cc(Br)c(C)cc1OC | -20 | 4 | .
COc1ccc(-c2cc3ccccc3s2)cc1[C@H]1[C@H]2C=CC[C@@H](C)[C@@H]2C(=O)N1Cc1ccccc1 | -11 | . | .
